Screening data as filed in PubChem.
Sampled rows, rich in hits. Any-hit rate of the full collection: about 22%.
CYP2C9 inh – inhibitors of human CYP2C9. AID 777. 96,000 compounds, 20% hits. CYP2C9 Supersomes, luciferin-H conversion, luminescence. P11712. inhibition, % at 5 µM;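 active means blocking of liver enzyme CYP2C9 beyond about 50% at 5 µM, limit read from the data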
CYP2C19 inhib – blocks human cytochrome P450 2C19. CYP2C19 Supersomes, luciferin-H EGE luminescence, 30 min. 96,000 compounds, 21% hits. inhibition, % at 5 µM;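 active means CYP2C19 inhibition above a set limit at 5 µM in the primary screen, cut at about 50% in these data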;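 further: plate controls were negative control wells for no effect and 2.5 mM tranylcypromine positive control for full effect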
Target sequence (P33261 whole entry, looked up): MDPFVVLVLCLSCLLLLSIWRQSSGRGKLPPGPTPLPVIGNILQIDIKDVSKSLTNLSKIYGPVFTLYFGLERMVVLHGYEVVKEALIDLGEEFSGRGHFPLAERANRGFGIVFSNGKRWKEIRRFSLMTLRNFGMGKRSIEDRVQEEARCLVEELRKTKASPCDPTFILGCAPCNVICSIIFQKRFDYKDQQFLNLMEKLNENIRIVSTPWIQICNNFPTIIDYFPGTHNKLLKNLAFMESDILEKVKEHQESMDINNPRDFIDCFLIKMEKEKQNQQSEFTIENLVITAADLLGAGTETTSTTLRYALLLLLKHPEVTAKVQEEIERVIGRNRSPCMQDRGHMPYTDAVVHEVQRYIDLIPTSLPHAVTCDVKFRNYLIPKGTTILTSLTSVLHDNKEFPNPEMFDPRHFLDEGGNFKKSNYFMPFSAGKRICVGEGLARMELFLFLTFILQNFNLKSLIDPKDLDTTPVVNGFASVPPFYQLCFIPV
Measles CPE – protection of cells from measles virus | Measles virus-infected cells, CPE protection, absorbance | protection (pct of control), % at 4 µM | 140,000 compounds, 1.5% hits | AID 841; in the data active means protection mostly above about 24%, no sharp cut-off; inactive means mostly below about 26%
CYP2C9 activ – CYP2C9 (human) activation; 96,000 compounds, 1.4% hits; activation factor at 5 µM; AID 1024; recombinant CYP2C9, luciferin-H conversion, luminescence; stronger effect = higher value; factor 1 = untreated enzyme, 0 = blocked;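 active means activation factor of 2 or more for CYP2C9 at a 5 µM dose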;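 further: 0 = sulfaphenazole-blocked wells and 1 = vehicle-only wells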
CYP2C19 act – increases human CYP2C19 enzyme activity; P33261; activation factor at 5 µM; recombinant CYP2C19, luciferin-H EGE luminescence; stronger effect = higher value; 0 = fully inhibited enzyme, 1 = untreated enzyme; AID 1025; 96,000 tested, under 10 active;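 active means activation factor of at least 2 at 5 µM in the primary screen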;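 further: 0 = wells with 2.5 mM tranylcypromine and 1 = vehicle-only wells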
An asterisk follows results filed as active; · = no result shown; ! = not active in a repeat.

SMILES	CYP2C9 inh	CYP2C19 inhib	Measles CPE	CYP2C9 activ	CYP2C19 act
CC(=O)c1c(C)oc2ccc(O)c(CN3CCOCC3)c12	0	20	12	1	0.8
COc1ccccc1-n1c(SCC(=O)NC2CCCCC2)nc2c(c1=O)SCC2	2	12	54*	1	0.9
O=C(CNS(=O)(=O)c1ccc(F)cc1)Nc1ccc(C(F)(F)F)cc1	55*	65*	3	0.4	0.4
c1cnc(Oc2ccc3oc4ccccc4c3c2)nc1	-11	63*	2	1.1	0.4
O=C(CSc1nncn1-c1ccccc1)Nc1cccc(S(=O)(=O)N2CCCCC2)c1	·	·	9	·	·
CCOC(=O)c1cc2sc(C)cc2n1CC(=O)N1CCOCC1	-9	65*	21	1.1	0.3
O=c1cc(N2CCc3ccccc32)[nH]c(=O)n1Cc1ccc(F)cc1	14	11	24	0.9	0.9
COc1ccc2c(c1)c(=O)cc(-c1ccccc1)n2C	·	·	6	·	·
CCC(C)NC(=O)C1CCN(S(=O)(=O)c2cccs2)CC1 (configuration not stated)	52*	5	12	0.5	1
O=C(Nc1ccc(S(=O)(=O)Nc2nccs2)cc1)c1ccc(S(=O)(=O)N2CCOCC2)cc1	·	·	67*	·	·
O=C(Cc1coc(-c2ccc(F)cc2)n1)N1CCOCC1	52*	50*	33	0.5	0.5
CCOc1cc2c3c(c1)C1(OCCO1)C(=O)N3C(C)(C)CC2C (configuration not stated)	17	33	3	0.8	0.7
CCCN=Cc1c(CCC)[nH]n(-c2nc3ccccc3s2)c1=O	19	13	3	0.8	0.9
CC(C)c1ccc(/C=c2\sc3nc(-c4ccncc4)nn3c2=O)cc1	58*	27	8	0.4	0.7
C=C(C)CSCc1nc2ccccc2[nH]1	28	90*	6	0.7	0.1
COc1ccc(C2NC(=O)NC(c3ccccc3)=C2c2nc3ccccc3s2)cc1 (configuration not stated)	36	26	28*	0.6	0.7
CCOC(=O)C1CCCN(C(=O)CN2C(=O)C(CC)Oc3ccc(C)cc32)C1 (configuration not stated)	14	14	8	0.9	0.9
N#C/C(=C\c1cc([N+](=O)[O-])c(N2CCOCC2)cc1N1CCOCC1)c1nc2ccccc2[nH]1	97*	91*	15	0	0.1
CCn1cc(C(=O)NC2CCC(C)CC2)c(=O)c2cc(S(=O)(=O)N3CCCCC3)ccc21 (configuration not stated)	39	6	91*	0.6	0.9
O=C(Cn1c(C2CC2)nc2ccccc2c1=O)Nc1ccc(Br)cc1	51*	56*	2	0.5	0.4
CC(=O)c1c(C)[nH]c(C(=O)OCCCCN2C(=O)c3ccccc3C2=O)c1C	70*	40	12	0.3	0.6
CCNc1nc(N)nc(Oc2ccc(OCCOc3ccc(Cl)cc3Cl)nn2)n1	80*	94*	6	0.2	0.1
Cc1sc(N2C(=O)C3C4C=CC(C4)C3C2=O)c(C#N)c1C (configuration not stated)	·	·	10	·	·
COc1ccccc1-c1cc(C(=O)NC(C)c2ccccc2)no1 (configuration not stated)	-179	10	12	2.8*	0.9
Clc1ccccc1OCc1nc(-c2ccncc2)no1	98*	98*	1	0	0
SMILES	CYP2C9 inh	CYP2C19 inhib	Measles CPE	CYP2C9 activ	CYP2C19 act
CCc1nnc(NC(=O)CSc2nnc(-c3ccncc3)n2C)s1	·	·	9	·	·
Oc1ccc2c(c1)C1CCCC1(N1CCOCC1)O2 (configuration not stated)	-9	-15	13	1.1	1.2
Cc1cc(CSc2ccccc2)ccc1NC(=O)c1ccc(Cl)c([N+](=O)[O-])c1	-24	-21	7	1.2	1.2
CCCN(CCC)S(=O)(=O)c1cc(Br)cc2c1N(C(=O)CC)CC2	42	9	10	0.6	0.9
N=c1c2c(-c3ccccc3)c(-c3ccccc3)oc2ncn1CCN1CCOCC1	42	40	7	0.6	0.6
CCCOc1c(OC)cccc1C1CC(=O)Nc2cc3c(cc21)OCO3 (configuration not stated)	52*	96*	9	0.5	0
COc1ccc(N2C(=O)CCC2(C#N)c2ccc(Br)cc2)cc1 (configuration not stated)	9	57*	8	0.9	0.4
CC(C)(C)C(=O)CSc1nnc(-c2cccs2)n1CC1CCCO1 (configuration not stated)	0	56*	24	1	0.4
NS(=O)(=O)c1ccc(CCNC(=O)c2cccnc2)cc1	·	·	2	·	·
O=C(OCC(=O)N1CCc2ccccc2C1)c1cccc([N+](=O)[O-])c1	·	·	9	·	·
COC(=O)CNc1ccc2c(c1)OCO2	·	·	6	·	·
COC(=O)c1ccc(NC(=O)CN(C)S(=O)(=O)c2ccc(OC)c(C)c2)cc1	-18	26	4	1.2	0.7
O=C(OCC(=O)N1CCc2ccccc21)c1c2c(nc3ccccc13)CCCCC2	·	·	15	·	·
Cc1ccc(S(=O)(=O)Nc2cccc3c2CCCC3)cc1	·	·	3	·	·
CCCn1c(C)cc(=O)c2cc(NC(=O)c3ccccn3)ccc21	-10	-5	3	1.1	1
C=CCn1c(-c2ccccc2)c[nH]c1=S	23	70*	5	0.8	0.3
COc1ccc(Cn2c(=O)[nH]c3cc(C(=O)N4CCN(Cc5ccccc5)CC4)ccc3c2=O)cc1	75*	64*	5	0.2	0.4
CCOC(=O)CCNC(=O)CNC(=O)OCc1ccccc1	8	7	4	0.9	0.9
Cc1cc(C)c(C)c(S(=O)(=O)NCC(=O)Nc2sc3c(c2C(N)=O)CCCC3)c1C	22	32	1	0.8	0.7
CNC(=O)C1=C(C)NC(=S)NC1c1cc2c(cc1OC)CCCC2 (configuration not stated)	·	·	5	·	·
Cc1ccc2cccnc2c1NC(=S)NC(=O)c1ccccc1	14	39	12	0.9	0.6
Cc1ccc(S(=O)(=O)N(CC(=O)N/N=C/c2ccco2)c2cc(Cl)cc(Cl)c2)cc1	·	·	23	·	·
Fc1ccc(NC(=S)N2CCCc3ccccc32)cc1	7	40	20	0.9	0.6
CC(/C=N/N1CCN(c2ccc(C)cc2)CC1)=C\c1ccccc1	·	·	15	·	·
COc1ccc(NC(=O)CSc2nc3c(c(=O)n2-c2ccccc2OC)SCC3)cc1	35	34	21	0.7	0.7
SMILES	CYP2C9 inh	CYP2C19 inhib	Measles CPE	CYP2C9 activ	CYP2C19 act
Cc1ccc(NCC(=O)NNC2=NCCC2)c(C)c1	·	·	5	·	·
CCOc1ccc(C(C)=O)cc1N1C(=O)C2C3C=CC(C3)C2C1=O (configuration not stated)	-5	1	14	1	1
COC(=O)c1cc2ccsc2n1Cc1nc(-c2cccc(Cl)c2)oc1C	99*	52*	9	0	0.5
O=C(Nc1ncc2c(n1)CC(c1ccccc1)CC2=O)c1ccco1 (configuration not stated)	·	·	4	·	·
CCOC(=O)Cc1[nH]nc2c1C(c1ccoc1)C(C#N)=C(N)O2 (configuration not stated)	38	77*	6	0.6	0.2
Cc1nn(-c2ccccn2)c2c1C(c1ccccn1)C1=C(CCCC1=O)N2 (configuration not stated)	5	-8	6	0.9	1.1
